The values below come from the OligoGym collection.
Note: reference of the scale not given here.

The target in the first assay is COG2. Put plainly: pooled miR-30 sensor sort-seq; sequence = guide strand. The settings on record: shRNA.
With TTGAACAGCATGAAACTGTAAC, the sensor-assay potency score (higher = more potent) was -0.748. Take TTGTCGTCGTCGCTCATGCCAC: the sensor-assay potency score (higher = more potent) is -1.52.

TTGTTTGAGCTTATCCTTGTGT registered a sensor-assay potency score (higher = more potent) of 0.0501.

The sequence TCATCTGACCAACACCTCCTAA showed a sensor-assay potency score (higher = more potent) of -1.05. Same read-out and setting: then TTTAATACATCTGACACGGTTT, with -0.235; and ATCGACATCGAAATCTTCCTTC, with 0.744; and TTCTGTGGCAATTCTCTCCAAA, with -0.386. On the same count and under the same terms, for TTCCACTTCTTATTGAAGCTGT the value was 0.407.

The target of another assay is COL16A1. The assay is described as above. The following applies: shRNA.
The sequence TTAATGATCTCTTGTCTGATGA displayed a sensor-assay potency score (higher = more potent) of -0.576. Still for that read-out and setting: for TTGACTTCCAGGGATATCTGTG the value was -0.154; for TTTTAATGATCTCTTGTCTGAT, -0.328. On the same count and under the same terms, then TTCCAATTTGAGTCCTTCCTGC, with 0.311; and TGTAGTAAGCCATTCTCTCATC, with -0.613; and TTTCTTCAGCAGTAGTGTCAGC, with -0.871. Turning to TGAACCTCTTGATTTCATCATA, the sensor-assay potency score (higher = more potent) is -1.14.

Consider TAGACCTTGCCTTCAGACTGTG, for which the sensor-assay potency score (higher = more potent) is 0.244. ATTTTAATGATCTCTTGTCTGA returned a sensor-assay potency score (higher = more potent) of -0.577. Same read-out and setting: then TTCTCTGCCAATCTGACCAGGG, with -0.174; and ATCTCTTGTCTGATGAACCTCT, with -0.329. In the case of TGGTTTGCCACAGTCACCCTTA, the sensor-assay potency score (higher = more potent) is -0.19. On the same count and under the same terms, for TCTTGTCTGATGAACCTCTTGA the value was 0.162; for TTGGTAAGGATCCCAGTTCTGC, -0.831; for TTGAAGGCCAGGCAATCCGGGG, -1.21. Same read-out and setting: then TTGAACTCCTGGTAGACCGGGT, with 0.285. As to TTGTCTGATGAACCTCTTGATT, the sensor-assay potency score (higher = more potent) was -1.11. The same measure, in the same setting: for ATGCAGGACACAAAGTCGCCAT the value was -0.876; for TTTAATGATCTCTTGTCTGATG, -0.368; for TCGAACACAGTCATTGCCCCGT, -0.664. Same read-out and setting: then TTGCGGATCTTCTTGATGGCAG, with -0.676. The same measure, in the same setting: for AAGTGTGACATTGCTGTCCCGG the value was -0.502. In turn, TTGAAACAGATACCACGTCTTC yielded a sensor-assay potency score (higher = more potent) of -0.641.

A further assay has as its target COL20A1. Described as above. The settings on record: shRNA.
TCAATCACAAACTCCCTCCGAG showed a sensor-assay potency score (higher = more potent) of 0.439. Still for that read-out and setting: then AGCAGTGTGCACATCGTCCTGG, with -0.7. On the same count and under the same terms, for TAGACGTCACTGACCCGTCTTG the value was -0.759; for TAGGTCAGGGACTTCTTCCCGG, -0.568; for TTGAAGAGCGTGAAGGTCGGGG, 0.169. In turn, TAGAGCCTGACCTTGGAGCGGC displayed a sensor-assay potency score (higher = more potent) of -0.375. On the same count and under the same terms, then TTGGTGTGAAGGCAACTTGGGG, with -0.796.

Take TCGAACTTTGACACGTGTGAGG: the sensor-assay potency score (higher = more potent) is -1.19. Turning to TCTTCCTGAGCTTTTCTCCTGG, the sensor-assay potency score (higher = more potent) was -0.053.
